Among all 5,500 compounds or so, about 2,000 (36%) were called active. About 18% were inconclusive and are not listed. Some of the results follow. Values without a mark were called inactive. No stated cut-off is given here; in the data, active means normalized growth mostly below about 0.91 (no sharp cut-off); inconclusive means no clear call, values can overlap the other calls; inactive means mostly above about 0.92.
Assay: chemical genetic growth profiling, strain panel (AID 1159580);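 further: tested at 20 µM; growth read once vehicle control cultures reached saturation at 30 °C; 1 = growth at the plate median or of vehicle wells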
Details: S. cerevisiae deletion strains, growth OD

C=C(C)[C@H]1COc2cc3oc(=O)ccc3cc2O1
normalized growth (locus YJR043C, strain POL32, stronger effect = lower value): 0.249 (active) | normalized growth (locus YJR066W, strain TOR1, stronger effect = lower value): 0.926 | normalized growth (locus YKL009W, strain mrt4, stronger effect = lower value): 0.965 | normalized growth (locus YKL068W, stronger effect = lower value): 0.985 | normalized growth (locus YKL085W, strain MDH1 (second series), stronger effect = lower value): 0.972 | normalized growth (locus YKL085W, strain MDH1, stronger effect = lower value): 0.972 | normalized growth (locus YKL160W, strain elf1, stronger effect = lower value): 0.749 (active) | normalized growth (locus YKR001C, strain vps1, stronger effect = lower value): 0.0831 (active) | normalized growth (locus YKR026C, strain gcn3, stronger effect = lower value): 0.979 | normalized growth (locus YKR091W, strain srl3, stronger effect = lower value): 0.973 | normalized growth (locus YLL001W, strain dnm1, stronger effect = lower value): 0.868 (active) | normalized growth (locus YLL026W, stronger effect = lower value): 0.966 | normalized growth (locus YLL041C, strain sdh2, stronger effect = lower value): 0.989 | normalized growth (locus YLR027C, strain aat2, stronger effect = lower value): 0.935 | normalized growth (locus YLR039C, strain RIC1, stronger effect = lower value): 0.12 (active) | normalized growth (locus YLR058C, strain SHM2, stronger effect = lower value): 0.571 (active) | normalized growth (locus YLR102C, strain apc9, stronger effect = lower value): 0.863 (active) | normalized growth (locus YLR113W, strain HOG1, stronger effect = lower value): 0.996 | normalized growth (locus YLR221C, strain rsa3, stronger effect = lower value): 0.898 (active) | normalized growth (locus YLR258W, strain gsy2, stronger effect = lower value): 0.902 (active) | normalized growth (locus YLR262C, strain YPT6 (second series), stronger effect = lower value): 0.23 (active) | normalized growth (locus YLR262C, strain YPT6, stronger effect = lower value): 0.166 (active) | normalized growth (locus YLR268W, strain sec22, stronger effect = lower value): 0.597 (active) | normalized growth (locus YLR320W, strain mms22, stronger effect = lower value): 0.75 (active) | normalized growth (locus YLR330W, strain CHS5, stronger effect = lower value): 0.0549 (active) | normalized growth (locus YLR342W, strain FKS1 (second series), stronger effect = lower value): 0.075 (active) | normalized growth (locus YLR342W, strain FKS1, stronger effect = lower value): 0.0723 (active) | normalized growth (locus YLR357W, strain rsc2, stronger effect = lower value): 0.538 (active) | normalized growth (locus YLR370C, strain arc18, stronger effect = lower value): 0.657 (active) | normalized growth (locus YLR371W, strain rom2, stronger effect = lower value): 0.123 (active) | normalized growth (locus YLR384C, strain iki3, stronger effect = lower value): 0.993 | normalized growth (locus YLR418C, strain cdc73, stronger effect = lower value): 0.18 (active) | normalized growth (locus YML016C, strain PPZ1, stronger effect = lower value): 0.548 (active) | normalized growth (locus YML032C, strain rad52, stronger effect = lower value): 0.555 (active) | normalized growth (locus YML120C, strain ndi1, stronger effect = lower value): 0.972 | normalized growth (locus YML124C, strain tub3, stronger effect = lower value): 0.805 (active) | normalized growth (locus YMR058W, strain fet3, stronger effect = lower value): 0.838 (active) | normalized growth (locus YMR078C, strain ctf18, stronger effect = lower value): 0.871 (active) | normalized growth (locus YMR125W, strain sto1, stronger effect = lower value): 0.982 | normalized growth (locus YMR129W, stronger effect = lower value): 0.989 | normalized growth (locus YMR205C, strain PFK2, stronger effect = lower value): 0.776 (active) | normalized growth (locus YMR223W, strain ubp8, stronger effect = lower value): 0.514 (active) | normalized growth (locus YMR231W, strain pep5, stronger effect = lower value): 0.114 (active) | normalized growth (locus YMR307W, strain GAS1, stronger effect = lower value): 0.192 (active) | normalized growth (locus YNL067W, strain RPL9B, stronger effect = lower value): 0.841 (active) | normalized growth (locus YNL071W, strain lat1, stronger effect = lower value): 0.827 (active) | normalized growth (locus YNL153C, strain GIM3, stronger effect = lower value): 0.223 (active) | normalized growth (locus YNL183C, strain NPR1, stronger effect = lower value): 0.925 | normalized growth (locus YNL209W, strain ssb2, stronger effect = lower value): 0.93 | normalized growth (locus YNL233W, strain BNI4, stronger effect = lower value): 0.408 (active) | normalized growth (locus YNL248C, strain rpa49, stronger effect = lower value): 0.932 | normalized growth (locus YNL250W, strain rad50, stronger effect = lower value): 0.995 | normalized growth (locus YNL271C, strain bni1, stronger effect = lower value): 0.846 (active) | normalized growth (locus YNL298W, strain CLA4, stronger effect = lower value): 0.839 (active) | normalized growth (locus YNL307C, strain MCK1, stronger effect = lower value): 0.37 (active) | normalized growth (locus YNL322C, strain KRE1 (second series), stronger effect = lower value): 0.918 | normalized growth (locus YNR049C, strain mso1, stronger effect = lower value): 0.923 | normalized growth (locus YNR052C, strain pop2, stronger effect = lower value): 0.273 (active) | normalized growth (locus YOL012C, strain htz1): 0.694 | normalized growth (locus YOL147C, strain pex11, stronger effect = lower value): 0.757 (active) | normalized growth (locus YOR001W, strain rrp6, stronger effect = lower value): 0.956 | normalized growth (locus YOR061W, strain CKA2, stronger effect = lower value): 0.135 (active) | normalized growth (locus YOR069W, strain VPS5, stronger effect = lower value): 0.687 (active) | normalized growth (locus YOR070C, strain gyp1, stronger effect = lower value): 0.736 (active) | normalized growth (locus YOR080W, strain dia2, stronger effect = lower value): 0.921 | normalized growth (locus YOR083W, strain WHI5, stronger effect = lower value): 0.728 (active) | normalized growth (locus YOR106W, strain vam3, stronger effect = lower value): 0.387 (active) | normalized growth (locus YOR136W, strain idh2, stronger effect = lower value): 0.867 (active) | normalized growth (locus YOR144C, strain elg1, stronger effect = lower value): 0.833 (active) | normalized growth (locus YOR184W, strain ser1, stronger effect = lower value): 0.387 (active) | normalized growth (locus YOR231W, strain MKK1, stronger effect = lower value): 0.978 | normalized growth (locus YOR265W, strain rbl2, stronger effect = lower value): 0.881 (active) | normalized growth (locus YOR270C, strain vph1, stronger effect = lower value): 0.374 (active) | normalized growth (locus YOR290C, strain snf2, stronger effect = lower value): 0.888 | normalized growth (locus YOR316C, strain cot1, stronger effect = lower value): 0.991 | normalized growth (locus YPL051W, strain arl3, stronger effect = lower value): 0.232 (active) | normalized growth (locus YPL078C, strain atp4, stronger effect = lower value): 0.755 (active) | normalized growth (locus YPL106C, strain sse1, stronger effect = lower value): 0.709 (active) | normalized growth (locus YPL240C, strain hsp82, stronger effect = lower value): 0.966 | normalized growth (locus YPL241C, strain CIN2, stronger effect = lower value): 0.286 (active) | normalized growth (locus YPL256C, strain CLN2, stronger effect = lower value): 1.03 | normalized growth (locus YPR119W, strain clb2, stronger effect = lower value): 0.354 (active) | normalized growth (locus YPR141C, strain kar3, stronger effect = lower value): 0.988 | normalized growth (locus YPR163C, strain tif3, stronger effect = lower value): 0.889 (active) | normalized growth (locus YPR167C, strain met16, stronger effect = lower value): 0.766 (active) | normalized growth (strain wtn01, stronger effect = lower value): 0.468 (active)

Source: PubChem BioAssay AID1159580 (chemical genetic matrix, 2015)
